# This is part of a sample that, as a whole, favours compounds with a hit. Of some 79,000 tested, about 15% had one in any assay. Unmarked numbers belong to inactive results. Activity calls are given as the source filed them. Cut-off read from the data, not from the text of the source: active = growth inhibition above about 70%; inactive = the rest.
# Experiments:
# [1] = NCI Yeast Anticancer Drug Screen. Data for the rad50 strain (AID 155);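 note: 0% = growth of vehicle-only cultures of the same strain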; settings: S. cerevisiae rad50 strain growth inhibition, active compounds read high
# Procedure, shortened: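 Inhibition values express reduced yeast growth in compound-treated cultures relative to vehicle-treated controls.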
# [2] = NCI Yeast Anticancer Drug Screen. Data for the mec2-1 strain (AID 157); settings: S. cerevisiae mec2-1 strain, active compounds read high
# Procedure, shortened: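 Mutant yeast (mec2-1) grown with compound; growth inhibition relative to vehicle control reported.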
# [3] = NCI Yeast Anticancer Drug Screen. Data for the sgs1 mgt1 strain (AID 161);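 note: 0% = growth of cultures given vehicle only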; settings: S. cerevisiae sgs1 mgt1 strain, active compounds read high
# Procedure, shortened: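 This yeast growth screen uses a strain with defined DNA-repair lesions; compound-treated growth is compared with vehicle-treated growth.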
# [4] = NCI Yeast Anticancer Drug Screen. Data for the cln2 rad14 strain (AID 165);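 note: 0% = growth equal to vehicle treated cultures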; settings: S. cerevisiae cln2 rad14 strain, active compounds read high
# Procedure, shortened: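 Readout is yeast growth inhibition versus vehicle-treated controls, using a strain with cln2 and rad14 alterations exposed to compound.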
# [5] = NCI Yeast Anticancer Drug Screen. Data for the bub3 strain (AID 167); settings: S. cerevisiae bub3 mutant strain, active compounds read high
# Procedure, shortened: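 Steps: expose the mutant yeast strain to compound; grow alongside vehicle-treated cultures; measure growth; express inhibition against the vehicle cultures.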
# [6] = NCI Yeast Anticancer Drug Screen. Data for the mlh1 rad18 strain (AID 175); settings: S. cerevisiae mlh1 rad18 strain growth inhibition, active compounds read high
# Procedure, shortened: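 Genetically defined yeast (DNA repair-deficient) exposed to compounds; growth inhibition determined relative to vehicle.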
# [7] = at 5.0 µM (retest, dose inferred, filed as 0.5)
# [8] = at 50.0 µM (retest, dose inferred, filed as 5.0)
SMILES,"growth inhibition [1, 7]","growth inhibition [1, 8]",growth inhibition ([1]; at 50.0 µM),"growth inhibition [2, 7]","growth inhibition [2, 8]",growth inhibition ([2]; at 50.0 µM),"growth inhibition [3, 7]","growth inhibition [3, 8]",growth inhibition ([3]; at 50.0 µM),"growth inhibition [4, 7]","growth inhibition [4, 8]",growth inhibition ([4]; at 50.0 µM),"growth inhibition [5, 7]","growth inhibition [5, 8]",growth inhibition ([5]; at 50.0 µM),"growth inhibition [6, 7]","growth inhibition [6, 8]",growth inhibition ([6]; at 50.0 µM)
C/C(=N\Nc1ccccc1)C(CN(C)C)C(c1ccccc1)c1c(O)c2ccccc2oc1=O (stereo not given),24%,24%,88.2% (active),14%,14%,86.2% (active),16%,16%,87.8% (active),5%,5%,86% (active),10%,10%,83.6% (active),12%,12%,86.5% (active)
Cc1cc(N(CCCl)CCCl)ccc1C1N(Cc2ccc(Cl)cc2Cl)CCCN1Cc1ccc(Cl)cc1Cl,42%,85% (active),40.5%,-4%,65%,18.2%,25%,91% (active),57.5%,14%,60%,14.4%,22%,92% (active),16.1%,18%,96% (active),52.2%
O=C(Nc1ccccc1)c1cc([N+](=O)[O-])ccc1O.[Ni],51%,45%,69.3%,34%,37%,57.6%,34%,100% (active),77.5% (active),46%,100% (active),33.5%,54%,99% (active),59.8%,38%,36%,52.3%
CCOC(=O)C(c1ccsc1)P(=O)(OCC)OCC (stereo not given),11%,60%,69.2%,-21%,74% (active),66.7%,12%,53%,60.6%,19%,68%,57%,8%,87% (active),67.3%,4%,84% (active),60.9%
Nc1ccc(Br)cc1C(=O)c1ccccc1,12%,95% (active),99% (active),11%,97% (active),99% (active),32%,98% (active),99.2% (active),12%,95% (active),92.5% (active),6%,96% (active),94% (active),14%,95% (active),99.2% (active)
COc1cc(N(CC(C)Br)CC(C)Br)ccc1N=Nc1ccccc1C(=O)O (stereo not given),42%,96% (active),65.2%,26%,95% (active),29.1%,54%,95% (active),32.4%,52%,98% (active),78.2% (active),52%,92% (active),32.9%,33%,94% (active),80.2% (active)
Cc1cc[n+](C2C(=O)c3ccccc3C(=O)C2Nc2cc(Cl)ccc2Cl)cc1 (stereo not given),19%,96% (active),96.8% (active),11%,98% (active),98.8% (active),11%,99% (active),78.9% (active),5%,95% (active),66.2%,15%,98% (active),98.5% (active),12%,98% (active),94.5% (active)
O=C1C=C(Cl)C(=O)C(Cl)=C1,15%,99% (active),99.4% (active),23%,99% (active),99.3% (active),7%,99% (active),99.5% (active),0%,95% (active),91.5% (active),10%,99% (active),99.3% (active),20%,99% (active),99.4% (active)
CCOc1c(Br)cc(/C=C(\C)[N+](=O)[O-])cc1OC,2%,7%,61.9%,-1%,9%,78.5% (active),6%,9%,87.3% (active),-1%,-3%,93.4% (active),-4%,2%,72.5% (active),-5%,4%,79.7% (active)
CN(C)C(=S)[S][Hg][c]1ccccc1,64%,87% (active),91.3% (active),69%,75% (active),93.4% (active),101% (active),99% (active),93.7% (active),54%,99% (active),92.8% (active),101% (active),100% (active),92.1% (active),52%,70% (active),91.5% (active)

# — PubChem BioAssay (NCI)
